In PubChem BioAssay AID651635 (National Center for Advancing Translational Sciences (NCATS), 2012):
Among all 400,000 compounds or so, about 1,900 (0.47%) were called active. Inconclusive results (about 14%) are left out. Calls come from the whole dose curve; as a rule, active = well fitted cell-killing curve with a large enough effect; inconclusive = small, poorly fitted or top-dose-only effect, or effect the other way; inactive = no such curve, though single readings can be large or run the other way. Only a selection was taken, and actives are over-represented in it overall.

Experiment: Viability Counterscreen for Primary qHTS for Inhibitors of ATXN expression; note: nearly all actives have a fitted effect of over 40% in size
Settings: S2 cells (HEK-293 line with an ATXN2-luciferase reporter) viability, CellTiter-Fluor protease fluorescence, 24 h; series mostly up to 56.7 µM; activity change, negative = cytotoxicity: at the top concentration
Excerpt: Spinocerebellar ataxia type 2 (SCA2) is a multisystem neurodegenerative disease caused by a dominantly-acting mutation leading to expansion of a polyQ domain in the ataxin-2 protein (ATXN2). SCA2 patients develop progressive ataxia and later lose function in other neuronal systems. Prominent parkinsonian signs develop in some patients. Similar to many neurodegenerative disorders, no symptomatic or disease-modifying treatments are known.
The primary objective of the proposed research is to identify compounds inhibiting ATXN2 expression and to test them for efficacy in SCA2 mouse models. To this end, we have developed a cell-based assay paired with an in vivo mouse model using identical luciferase expression constructs. This approach takes advantage of an ATXN2-luciferase transgene, with the luciferase gene flanked by the upstream and downstream portions of the ATXN2 gene. This primary assay was tested against the NIH Molecular Libraries Small Molecule Repository (MLSMR).
NIH Chemical Genomics Center [NCGC]
NIH Molecular Libraries Probe Centers Network [MLPCN]
Assay Submitter (PI): Daniel Scoles, University of Utah
PROTOCOL TABLE (as described by Inglese J, Shamu CE and Guy RK. 2007)
SEQUENCE No. (e.g., 1, 2, 3, etc.); […] (e.g., Cells, Incubation, Reagent, etc.); VALUE; DESCRIPTION.
1; Cells; 4 uL; white, solid bottom, 1536-well Greiner assay plate.
2; Incubation; 2 hr; 37 degree C in 5% humidified CO2.
3; Compounds; 23 nL; Kalypsis pintool (Wako USA) equipped with a 1536-well pin head.
4; Incubation; 24 hr; 37 degree C in 5% humidified CO2.
5; Reagent; 1 uL; Gly-Phe-7-Amino-4-trifluoromethylcoumarin.
6; Incubation; 30 min; 37 degree C in 5% humidified CO2.
7; Detection; Fluorescence; ViewLux plate reader (PerkinElmer).
8; Reagent; 3 uL; SteadyGlo luciferase solution (Promega).
9; Incubation; 5 min; room temperature.
10; Detection; Luminescence; ViewLux plate reader (PerkinElmer).
NOTES (numbers refer to Sequence numbers above)
1. S2 cells expressing ATXN2-luciferase reporter were suspended in phenol-red free DMEM and dispensed in assay plates using a Multidrop Combi dispenser (Thermo Fisher Scientific).
2. Assay plates were incubated. Evaporation was prevented by covering assay plates with metal lids containing holes to allow gas diffusion.
3. […] Vehicle-only plates, with DMSO being pin-transferred to columns 5-48, were inserted uniformly at the beginning and the end of each library to monitor and record any shifts in assay performance.
5. 125 uM Gly-Phe-7-Amino-4-trifluoromethylcoumarin (MP Biomedicals) working concentration was used at a final concentration of 25 uM.
7. To assess cell viability; the assay plates were read using the ViewLux high-throughput CCD imager (PerkinElmer), wherein single end-point fluorescence measurement was acquired (excitation 405/10; emission 540/25 nm).
8. Detection reagent SteadyGlo Luciferase (Promega) was added to the assay plate.
10. Luminescence is then measured on the ViewLux imager equipped with a clear emission filter using a 2 sec exposure. All screening operations were performed on a fully integrated robotic system (Kalypsys) containing one RX-130 and two RX-90 anthropomorphic robotic arms (Staubli).
Inglese J, Shamu CE and Guy RK, Reporting data from high throughput screening of small molecule libraries, Nature Chemical Biology, 2007, 3(8): 438-441. doi.org/10.1038/nchembio0807-438.
Potency is the fitted concentration of half-maximal effect.

Compound | activity change, negative = cytotoxicity | Potency
C=CC(=O)Nc1ccc(Nc2ccnc(Nc3ccc(N4CCN(C)CC4)cc3)n2)cc1 | – | 14.1 µM (active)
CC(C)N=C1CCCC1C(=S)SSC(=S)C1CCCC1=NC(C)C (configuration not stated) | – | 0.282 µM (active)
CCCOc1ccc(F)cc1-c1cc(C(=O)Nc2ccc(F)c(Cl)c2)[nH]n1 | -38.1% (inactive) | –
CC[C@H](C)CCCCC(=O)N[C@@H](CCN)C(=O)N[C@H](C(=O)N[C@@H](CCN)C(=O)N[C@H]1CCNC(=O)[C@@H]([C@H](C)O)NC(=O)[C@H](CCN)NC(=O)[C@H](CCN)NC(=O)[C@H](CC(C)C)NC(=O)[C@@H](CC(C)C)NC(=O)[C@H](CCN)NC1=O)[C@@H](C)O | -16% [at 25.4 µM] (inactive) | –
CC(C)c1cccc(C(C)C)c1Nc1cn[nH]c1 | -36.2% (inactive) | –
O=C(Nc1ccccc1Cl)/C(Cl)=C(\Cl)S(=O)c1ccccc1 (configuration not stated) | – | 3.55 µM (active)
Cc1cc(-c2ccnc(-n3ncc(C(=O)NCCc4ccncc4)c3C)n2)c(C)s1 | -10.8% (inactive) | –
CCOC(=O)N1CCC(N2CCOc3ccc(CN4CCC(O)(c5cccnc5)CC4)cc3C2)CC1 | -3.39% (inactive) | –
CC(=O)c1ccc(Nc2nc(C(N)c3ccccc3)cs2)cc1 (configuration not stated) | -21.7% (inactive) | –
COc1ccc(C2CC(c3cccc(OC)c3)=NN2c2ccc(S(N)(=O)=O)cc2)cc1 (configuration not stated) | -3.55% (inactive) | –
COc1ccc(C2=Nn3c(nnc3-c3ccccc3OC)SC2)cc1OC1CCCC1 | – | 15.8 µM (active)
CC(C)C[C@H]1CNC(=O)C(=O)N1C[C@@H]1CCCN1C[C@H](Cc1ccccc1)N1C[C@H](CC(C)C)N(CC2CCCCCC2)C(=O)C1=O | -13.6% (inactive) | –
O=C1NC[C@H](Cc2ccc(O)cc2)N(C[C@@H]2CCCN2C[C@H](Cc2ccccc2)N2C[C@H](Cc3ccccc3)N(CC3CCCCC3)C(=O)C2=O)C1=O | -28.5% (inactive) | –
COC(=O)c1ccccc1C(=O)NCc1nc(N2CCCC2)c2cccc(C)c2n1 | -14.5% (inactive) | –
Cc1c(O)cc2c(c1C)O[C@](C)(CCC[C@H](C)CCC[C@H](C)CCCC(C)C)CC2 | -6.32% (inactive) | –
CC1(C(=O)NS(=O)(=O)c2ccc3ccccc3c2)CCN1C(=O)C1(c2ccc(Cl)cc2)CCC1 (configuration not stated) | -0.293% (inactive) | –
OCC1CCCN(c2nc3cc4c(cc3cc2CNCc2cccs2)OCO4)C1 (configuration not stated) | -16.8% (inactive) | –
CCOC(=O)Cc1ccc(NC(=O)Nc2c[nH]c(=O)[nH]c2=O)cc1 | -20.1% (inactive) | –
CCCc1ccc(C(O)c2ncc(-c3cccc(OC)c3)[nH]2)cc1 (configuration not stated) | -15.1% (inactive) | –
c1ccc(CN2CCN(Cc3ccc4c(c3)CN(Cc3c[nH]c5ccccc35)CCO4)CC2)nc1 | -13.5% (inactive) | –
Nc1cccc(OCCCCCOc2cccc(N)c2)c1 | -35% (inactive) | –
COc1cccc(NC(=O)Nc2ccc(F)cc2)c1 | -34.2% (inactive) | –
